Rab9 prom act = activates the Rab9 promoter; Huh7 Rab9 promoter-luciferase reporter, luminescence, 24 h; Potency, µM (top dose mostly 9.22 µM), without a hit: at the highest dose activation, negative = inhibition, actives largely listed as activators; 320,000 tested, 2.8% active; AID 485297; further: % of control where 0% means no effect; nearly all actives have a fitted effect of over 60% in size
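Rab9 promoter-driven luciferase in stably transfected Huh7 cells; 1500 cells/well rested 2 h, exposed to compound in DMSO for 24 h at 37 °C, 5% CO2. Luminescence read 10 min after adding luciferase reagent at ambient temperature.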
ELG1 DNA repair = inhibitors of ELG1-dependent DNA repair in HEK293T cells; HEK293T ELG1-luciferase reporter, luminescence, 16 h; DNA damage induced by 5-fluorouridine; Potency, µM (titrated, usually from 46.1 µM), without a hit: at the top dose activity change, negative = inhibition, actives largely listed as inhibitors; AID 504467; 330,000 tested, 2.3% active; further: on the % scale 0 is the no-effect control and ±100 the full control effect; nearly all actives have a fitted effect of over 55% in size
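Step one: seed 2,000 cells per well. Step two: pin-transfer compound or DMSO alongside 5-fluorouridine. Step three: incubate 16 hr, 37 °C, 5% CO2. Step four: add ONE-Glo, wait 30 min, read luminescence.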
NPC1 prom act = activates the NPC1 promoter. Huh7 NPC1 promoter luciferase reporter, 24 h. Potency, µM (series often up to 9.22 µM), inactives show top-dose activation, most hits filed as activators. 320,000 tested, 2.4% active; further: % of control where 0% means no effect; nearly all actives have a fitted effect of over 60% in size
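Stable NPC1-promoter luciferase Huh7 line; cpd (DMSO) 24 h, 37 °C, 5% CO2; Amplite luciferase reagent 10 min RT; luminescence readout. qHTS format.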
SMN2 splice enh = SMN2 splice variant enhancement | 210,000 tested, 2.8% active | AID 1458 | Potency, µM (titrated, usually from 46.1 µM), for inactives: at the top dose activity change, positive = activation, actives largely listed as activators | HEK293 SMN2-luciferase splicing reporter, luminescence, 30-36 h; further: % of control where 0% means no effect; nearly all actives have a fitted effect of over 55% in size
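HEK293 cells carry an SMN2 […]–luciferase reporter in which exon 7 inclusion puts luciferase in frame. Cells were plated 10-12 h before compound addition, then incubated 30-36 h at 37C. ONE-Glo luminescence was read; sodium butyrate at 4.5 mM final served as control.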
FLuc modulator = counter-screen for miR-21 project: firefly luciferase inhibitors or activators; Potency, µM (top dose mostly 57.5 µM), for inactives: top-dose activity change, negative = inhibition, most hits filed as inhibitors; P08659; AID 588342; 360,000 tested, 6.9% active; purified FLuc, Km substrates, luminescence inhibition;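 further: plate controls were vehicle for no effect and reference inhibitor for full effect; nearly all actives have a fitted effect of over 55% in size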
Target sequence (P08659 whole entry, looked up): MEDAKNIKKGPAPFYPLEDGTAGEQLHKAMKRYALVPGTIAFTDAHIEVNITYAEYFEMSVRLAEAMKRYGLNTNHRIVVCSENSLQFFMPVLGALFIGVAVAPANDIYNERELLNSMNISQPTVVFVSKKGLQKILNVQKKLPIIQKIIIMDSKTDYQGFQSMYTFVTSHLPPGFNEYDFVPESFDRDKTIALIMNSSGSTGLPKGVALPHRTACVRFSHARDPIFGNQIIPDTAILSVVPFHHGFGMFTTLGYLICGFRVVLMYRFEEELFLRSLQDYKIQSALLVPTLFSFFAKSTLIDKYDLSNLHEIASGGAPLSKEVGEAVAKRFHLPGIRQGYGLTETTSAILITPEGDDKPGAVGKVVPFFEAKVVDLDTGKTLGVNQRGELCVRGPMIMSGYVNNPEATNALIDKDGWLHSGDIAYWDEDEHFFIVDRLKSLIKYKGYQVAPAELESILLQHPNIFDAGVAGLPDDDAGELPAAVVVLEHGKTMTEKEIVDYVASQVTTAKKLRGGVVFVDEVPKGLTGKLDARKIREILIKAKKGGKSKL
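Purified P. pyralis luciferase, 10 nM final, with Km-level 10 uM D-luciferin and 10 uM ATP in 50 mM Tris acetate pH 7.5, 10 mM Mg acetate, 0.01% Tween-20, 0.05% BSA; 6-point qHTS titration about 60 µM downward; luminescence read.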
ELG1 genotoxic = induces genotoxicity in HEK293T cells with luciferase-tagged ELG1 | HEK293T ELG1-luciferase reporter, luminescence, 16 h | Potency, µM (doses to about 46 µM), without a hit: at the highest dose activity change, positive = activation, most hits filed as activators | 330,000 tested, 1.3% active | AID 504466; further: % of control where 0% means no effect; nearly all actives have a fitted effect of over 60% in size
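Genotoxicity was scored as increased ELG1-luciferase reporter signal, measured by ONE-Glo luminescence (30 min, room temperature). Compound or vehicle exposure of the HEK293T reporter cells lasted 16 hr at 37°C.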
* marks the source's active call; other numbers are inactive results; ? = inconclusive; · = no result shown. The list is not random: actives were taken first. Their share in the collection is about 9.2%. The call rests on the fitted dose curve; in most records, active means well fitted curve in the direction sought with a large enough effect; inconclusive means small, poorly fitted or top-dose-only effect, or another doubt; inactive means no such curve, though single readings can be large; an effect the other way counts as inactive or inconclusive. Potency means the concentration at half of the fitted maximal effect.

SMILES | Rab9 prom act | ELG1 DNA repair | NPC1 prom act | SMN2 splice enh | FLuc modulator | ELG1 genotoxic
CN(C)c1ccc(Nc2nc(-c3cccnc3)cs2)cc1 | 0.89µM* | ? | 3.5µM* | 16µM* | 0.43µM* | 1.5µM*
Cn1ncc(Br)c1C(=O)N/N=C/c1ccc(OS(=O)(=O)c2ccccc2)cc1 | -1% | 1% | 3% | 2% | 1% | 6%
CC1Oc2ccccc2C=C1/C=N\NC(=O)c1cccnc1 (centres undefined) | 15% | ? | 18% | · | 17µM* | ?
CN1c2ccc(Cl)cc2-c2nc(SCC(=O)NCc3ccc(F)cc3)ncc2S1(=O)=O | · | · | · | · | -2% | ·
Cc1ccc2c(c1)C(c1ccncc1)=NNC(c1ccc(F)cc1)=N2 | 14% | 0% | 6% | 15% | -15% | 5%
Cc1ccc(NC(=O)C(=O)c2c(-c3ccccc3)cc3ccccn23)cc1S(=O)(=O)N1CCOCC1 | -5% | 9.2µM* | -3% | -24% | 10% | -9%
O=C(O)c1ccccc1C(=O)Nc1cc(-c2ccccc2)[nH]n1 | 7% | 19% | 1% | · | ? | 2%
COc1ccc(NC(=S)NC(=O)Cc2ccccc2)c(OC)c1 | 5% | ? | 1% | · | -5% | 0%
O=C(O)c1ccc2nc(-c3ccco3)c(-c3ccco3)nc2c1 | -7% | 1% | 0% | -22% | ? | -1%
N/C(=N\OC(=O)c1cccnc1)c1ccccc1Cl | 20% | ? | 23% | -33% | 17µM* | 3%
COC(=O)CN1C(=O)S/C(=C/c2cc(C)n(C)c2C)C1=O | 3.5µM* | ? | 4µM* | 27% | 9.5µM* | ?
COc1ccc(-c2noc(N3CCC(C(=O)Nc4ccccc4OC)CC3)n2)cc1 | 24% | 23µM* | -5% | · | ? | 0%
COc1ccc(C(=O)COC(=O)C(C(C)C)N2C(=O)C3C4C=CC(C4)C3C2=O)cc1 (centres undefined) | -2% | -12% | 1% | ? | 19µM* | -3%
CC(C)(C)OC(=O)[C@H](Cc1ccccc1)NC(=O)c1nc[nH]c1C(=O)N1CCc2ccccc2C1 | -3% | -22% | -2% | · | 0% | 0%
COc1ccc(S(=O)(=O)N(C(C)=O)c2ccc(OC(C)=O)c3ccccc23)cc1[N+](=O)[O-] | -3% | 15µM* | -1% | · | 0% | -14%
O=C(Nc1ccc(Cl)cc1)Nc1nnc(-c2ccncc2)s1 | -33% | 3.7µM* | -18% | -57% | -17% | -11%
Cc1ccc2oc(=O)n(CCNC(=O)Nc3ccccc3Cl)c2c1 | · | · | · | 8% | -7% | ·
Cc1ccc(NC2=C(Cl)C(=O)c3ccccc3C2=O)cc1 | -33% | ? | -34% | · | -23% | ?
CSc1ccc(S(=O)(=O)N2CCC(C(=O)NCc3ccccn3)CC2)cc1 | -5% | 3% | -3% | · | 1% | -2%
CCOc1ccc(/C=N/NC(=O)c2cc(-c3ccccc3)nc3ccccc23)cc1O | 0% | -16% | 1% | · | 15µM* | -18%
COc1ccc(Br)cc1/C=C/c1ccc2cccc(O)c2n1 | 8% | -17% | 28% | · | ? | 4%
O=C(CSC(=S)N1CCCCC1)N1N=CCC1c1ccccc1 (centres undefined) | 22% | ? | 26% | -4% | 21µM* | ?
COc1ccc(N2CCN(CCCNC(=O)c3ccc4nc(Cc5ccccc5)oc4c3)CC2)cc1 | · | · | · | · | 1% | ·
Cc1nc(C#N)c(N/N=C/c2cccc(Cl)c2)o1 | ? | ? | ? | 11µM* | 4.8µM* | ?
CCCn1nc(C(=O)NNC(=O)c2ccc(C)c(C)c2)c2ccccc2c1=O | · | ? | · | · | · | -2%
SMILES | Rab9 prom act | ELG1 DNA repair | NPC1 prom act | SMN2 splice enh | FLuc modulator | ELG1 genotoxic
OCc1cn(-c2ccc(Cl)cc2)nn1 | -5% | 17% | 0% | -7% | 2% | 7%
COc1cc(/C=N/Nc2ccc(Cl)cc2)ccc1OC(=O)c1cccs1 | -5% | ? | 2% | 18% | -7% | 18%
CN(CCOc1ccc(Cl)cc1)C(=O)CN1C(=O)NC2(CCCC2)C1=O | -1% | -4% | -4% | · | 6% | 1%
Cc1onc(-c2ccccc2Cl)c1-c1nc(-c2ccccn2)no1 | 0% | 3% | -3% | -10% | -8% | -4%
COc1ccc(/C=C/c2nnc(NC(=O)COc3ccccc3)s2)cc1 | -1% | 0% | 4% | · | -3% | -1%
Cc1[nH]c2ccccc2c1/C=N/Nc1nc(Nc2ccccc2)nc(N2CCOCC2)n1 | 0% | 23µM* | 13% | -8% | 4.8µM* | -10%
COc1ccc(OCc2cc(C(=O)N3CCCCCCC3)no2)c(Cl)c1 | 23% | ? | 24% | · | ? | ?
OC(COc1ccc2cc(Br)ccc2c1)CN1CCCC1 (centres undefined) | 14% | ? | 10% | 6% | 12µM* | ?
CCn1c(C(=O)Nc2c(C)cccc2C)cc2sc(Cl)cc21 | · | · | · | -7% | -18% | ·
CSc1ccc(Cc2ccc(Cl)cc2Cl)nn1 | ? | ? | 28% | -11% | 17µM* | 12%
CN(C)C(=O)/C=C\c1cn(-c2ccccc2)nc1-c1ccc2c(c1)OCCO2 | -11% | 16µM* | -6% | -22% | -12% | -13%
COc1cc(NC(=O)Cc2ccccc2)c(C(=O)O)cc1OC | -4% | -4% | -2% | · | -15% | 4%
CC(=O)c1cnc(Nc2cccc(Cl)c2Cl)s1 | ? | ? | 23% | 13µM* | ? | ?
Cn1cc(C(=O)c2ccc(Cl)cc2Cl)cc1C(=O)N/N=C(\N)COc1ccc(Cl)cc1 | -3% | 18µM* | -7% | · | 3% | -13%
O=C(COCc1cc(-c2ccc3c(c2)OCO3)on1)Nc1cc(C(F)(F)F)ccc1Cl | · | · | · | · | -1% | ·
O=C(Cn1cc(S(=O)(=O)c2ccccc2)c(=O)c2cc3c(cc21)OCO3)Nc1ccccc1 | · | · | · | 6% | -4% | ·
